We go through 100 compounds from PubChem BioAssay AID1220 (Sanford-Burnham Center for Chemical Genomics, 2008).

Out of some 190,000 compounds screened, about 1,300 (0.68%) were called active. The sample as a whole holds a higher share of actives than the screen did. Values without a mark were called inactive. Rule as the data show it: active = inhibition above about 50%; inactive = the rest.

The target of this assay is Mannose-6-phosphate isomerase (Homo sapiens) (UniProt P34949). The assay is described as follows: human PMI inhibitors, high substrate, primary screen, biochemical, fluorescence intensity, high mannose 6-phosphate (AID 1220). The conditions noted are these: recombinant PMI enzyme, coupled fluorescence intensity; at 20 µM; stronger effect = higher value.
Mannose-6-phosphate isomerase (Homo sapiens), sequence (P34949 whole entry, looked up): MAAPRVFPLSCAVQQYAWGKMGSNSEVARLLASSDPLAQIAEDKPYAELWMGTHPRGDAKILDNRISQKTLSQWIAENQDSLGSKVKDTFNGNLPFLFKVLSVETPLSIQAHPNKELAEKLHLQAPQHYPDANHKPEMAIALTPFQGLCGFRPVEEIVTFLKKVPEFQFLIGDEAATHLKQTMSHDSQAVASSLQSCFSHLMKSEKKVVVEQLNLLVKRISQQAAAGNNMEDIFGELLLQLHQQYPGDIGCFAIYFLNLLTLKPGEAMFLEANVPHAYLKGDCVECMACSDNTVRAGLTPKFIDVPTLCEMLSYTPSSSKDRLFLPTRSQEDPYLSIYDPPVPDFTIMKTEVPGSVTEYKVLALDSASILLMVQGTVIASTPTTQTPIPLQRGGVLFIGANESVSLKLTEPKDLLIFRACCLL
With `CCCN1Cc2cccc(C(=O)N3CCN(c4ccccc4)CC3)c2C1=O`, the inhibition was 1%.

As to `CC1=CC(=O)C=C(C)C1=NOC(=O)c1cccc([N+](=O)[O-])c1`, the inhibition is -3%.

For the compound `CCOC(=O)c1cnc2ccc(OCC)cc2c1NCc1ccccc1`, the inhibition is 43.5%.

For the compound `CC(C)CC1(C)NC(=O)N(CC(=O)NC(=O)Nc2ccc3c(c2)OCCO3)C1=O` (stereo not given), the inhibition is 7%.

As to `CN1CCN(C(=O)c2cc(-c3ccco3)on2)CC1`, the inhibition is -11%.

For the compound `O=C(COC(=O)COc1ccccc1)Nc1ccccc1OC(F)F`, the inhibition is -0.8%.

For the compound `CCn1c(COc2ccccc2)nnc1SCC(=O)Nc1cc(C)ccc1OC`, the inhibition is 8.3%.

In the case of `Cn1cc(C(c2ccccn2)c2cn(C)c3ccccc23)c2ccccc21`, the inhibition is -0.8%.

Consider `O=c1c2c(nc3nc(NCc4cccc5ccccc45)[nH]n13)CCC2`, for which the inhibition was 55.7% (active).

In the case of `CCOC(=O)c1c(NC(=O)c2cccs2)sc2c1CC(C)(C)OC2`, the inhibition was 21.6%.

Consider `c1cc2c3c(cccc3c1)C(N1CCCCCC1)=N2`, for which the inhibition was 12.7%.

Take `O=C1CC(N2CCN(c3ccc(F)cc3)CC2)C(=O)N1c1ccc2c(c1)OCO2` (stereo not given): the inhibition is 24.1%.

In the case of `COc1ccccc1NCCC(=O)OCC(=O)Nc1ccc(Cl)cn1`, the inhibition is 50.3% (active).

Turning to `Cc1cccc(C=Nc2ccc3c(c2)oc2ccccc23)c1O`, the inhibition is 30.1%.

Consider `CCCc1cc(=O)oc2cc(C)cc(O)c12`, for which the inhibition is 2.5%.

For `Cc1ccc(C)c(N2CCN(C(=O)CNS(=O)(=O)c3cccs3)CC2)c1`, the inhibition was -4.9%.

Take `Cc1cc(N2CCN(C)CC2)nc2ccc(NC(=S)N3CCN(c4ccc(F)cc4)CC3)cc12`: the inhibition was 29.1%.

`O=C(NC(=S)Nc1ccc2ncccc2c1)c1ccccc1`: the inhibition was 55.9% (active).

Regarding `Nc1ccccc1C(=O)N(Cc1ccccc1)Cc1ccccc1`, the inhibition is -1.7%.

With `Cc1ccc(C(=O)Oc2ccccc2N2C(=O)C3C4CCC(C4)C3C2=O)cc1` (stereo not given), the inhibition is 0.7%.

Regarding `S=C(c1ccc(-c2ccc(Cl)c(Cl)c2)o1)N1CCOCC1`, the inhibition is -7.4%.

In the case of `Fc1ccc(COc2cccc(CNCc3ccncc3)c2)cc1`, the inhibition is -15.5%.

On to `Cc1ccc2cccc(OCCOCCOc3ccccc3Br)c2n1`, for which the inhibition is 35.7%.

For the compound `CC(C)OCCCNc1ncc2c(n1)CC(c1ccccc1)CC2=O` (stereo not given), the inhibition is 53.2% (active).

Take `COc1ccc(NC(=O)C2CCN(C(=O)NCc3ccccc3)CC2)cc1`: the inhibition is 13%.

In the case of `O=C1c2ccccc2C(=O)N1CCSc1ncn[nH]1`, the inhibition was -12%.

With `COc1ccc(C2C3C(=O)N(Cc4ccccc4)C(=O)C3ON2c2ccccc2)c(OC)c1OC` (stereo not given), the inhibition was 15%.

Consider `CCN(CC)c1nc(-c2ccccn2)nc(-c2ccccc2)c1C#N`, for which the inhibition was -5.4%.

In the case of `CC(C)(C)c1csc(NC(=O)Nc2ccccc2)n1`, the inhibition is 7.8%.

As for `COc1ccc(N=Cc2cccc(C)c2O)cc1Cl`, the inhibition is 7.9%.

As to `COc1ccc([N+](=O)[O-])cc1NC(=O)CC(C)c1ccccc1` (stereo not given), the inhibition is 14.4%.

`c1ccc2c(-n3cnnn3)cccc2c1`: the inhibition was 1.3%.

For `Cc1cccc(N=Cc2cc3c(cc2[N+](=O)[O-])OCO3)c1`, the inhibition is 62.2% (active).

With `CS(=O)(=O)c1ccc(C(=O)N2CCc3ccccc3C2)cc1`, the inhibition was -6.6%.

In the case of `Cc1ccc2c(c1)c1c(n2CC(O)CNC(C)(C)C)CCCC1` (stereo not given), the inhibition is 27.9%.

In the case of `CC1CC(C)CN(CC(=O)NC(c2ccccc2)c2ccccc2)C1` (stereo not given), the inhibition is -6.3%.

As to `COc1cc(CN2CCC(C(=O)N3CCN(c4ccccc4F)CC3)CC2)cc(OC)c1OC`, the inhibition was 9.1%.

Turning to `CNc1nc(C)c(C(=O)OCC(=O)OC)s1`, the inhibition was -0.1%.

As for `O=C1CSc2ccc(C(=O)NCCC3=CCCCC3)cc2N1`, the inhibition was -5.5%.

As for `CCc1cccc(C)c1NC(=O)CO/N=C(\C)c1cc2ccccc2o1`, the inhibition was 60.5% (active).

As for `COC(=O)CCc1c(C)c(C(=O)c2ccc(F)cc2)c2ccccn12`, the inhibition is 6.2%.

For `COc1ccc(C2=NN(C(=O)CSc3ncccn3)C(c3cccc(OC)c3OC)C2)cc1` (stereo not given), the inhibition was 0.9%.

As for `O=C(OC1CCN(c2ncc(C(F)(F)F)cc2Cl)CC1)c1ccccc1`, the inhibition is 11.4%.

For `CC(=Nc1ccccc1C)C1=C(O)CSC1=O`, the inhibition was -8.7%.

For `COc1cc(OC)cc(C(=O)NC(C(=O)O)C23CC4CC(CC(C4)C2)C3)c1` (stereo not given), the inhibition is -4.9%.

`O=C1C2C3C=CC(C4CC34)C2C(=O)N1/N=C/c1ccc(-c2ccc(F)cc2[N+](=O)[O-])o1` (stereo not given): the inhibition was 14.4%.

Consider `O=S(=O)(c1ccc(NC(=S)Nc2ccc3c(c2)OCO3)cc1)N1CCOCC1`, for which the inhibition is 52.2% (active).

`O=C(Nc1cccc(N=Cc2cc(Cl)cc(Br)c2O)c1)c1ccco1`: the inhibition was 44.4%.

Regarding `COc1ccc(CC(=O)Nc2cccc(SC)c2)cc1`, the inhibition is 1.7%.

For the compound `CCN(CC)CCOC(=O)c1ccc(NC(=O)CNC(=O)C2CCCCC2)cc1`, the inhibition is -12.4%.

Turning to `COC(=O)CS(=O)(=O)c1cc([N+](=O)[O-])ccc1NC(=O)OC`, the inhibition is 13.9%.

Take `Cc1nc(NC(=O)CN(C)S(=O)(=O)c2ccc(Br)cc2)sc1C`: the inhibition was 1.7%.

In the case of `CCCCn1c2nc3ccccc3nc2c2c(=N)oc(C)nc21`, the inhibition was 30.1%.

Consider `CCOc1cc(N2CCOCC2)c(OCC)cc1NC(=O)c1ccc(C)cc1`, for which the inhibition is 27.3%.

Consider `O=C1NC(CCc2ccccc2)C(=O)N1Cc1ccc(Br)cc1` (stereo not given), for which the inhibition is 10.5%.

On to `Cc1nn(-c2ccccc2)c(Cl)c1/C=N/NC(=O)c1cccnc1`, for which the inhibition is -3.1%.

With `CCOc1cc(N2CCOCC2)c(OCC)cc1NC1=NCCCCC1`, the inhibition was 50.1% (active).

For `CN1C(=O)/C(=C\C=C2/CCCN2C)N(C)C1=S`, the inhibition was 30.5%.

`O=C(NC(=S)Nc1cccc2ncccc12)c1ccco1`: the inhibition was 7.2%.

As for `CCOC(=O)c1ccccc1N/C=C1\CCCCC1=O`, the inhibition was -11.5%.

Turning to `COc1ccc(O)c(C=NCC(C)N=Cc2cc(OC)ccc2O)c1` (stereo not given), the inhibition was 51.9% (active).

Regarding `Cc1ccccc1N=Cc1cc2c(cc1[N+](=O)[O-])OCO2`, the inhibition is 53.3% (active).

Regarding `Cc1nc(NCC2CC2)c2nnn(Cc3ccccc3)c2n1`, the inhibition was 59.2% (active).

Take `COC(=O)CCCCC1SCC2NC(=O)NC21` (stereo not given): the inhibition was -4.5%.

For `CC(C)OC(=O)c1cc(NC(=S)Nc2ccc([N+](=O)[O-])cc2)cc(C(=O)OC(C)C)c1`, the inhibition is 4%.

Turning to `N#Cc1ccccc1S(=O)(=O)N1CCN(CC(O)c2ccccc2)CC1` (stereo not given), the inhibition is -12.7%.

On to `COc1cc(CC(C#N)(CO)c2nc3ccccc3[nH]2)ccc1OC(F)F` (stereo not given), for which the inhibition was 16.3%.

As to `Cc1cc(N)n2ncc(-c3ccc(F)cc3)c2n1`, the inhibition is 6.9%.

On to `COc1ccc(OC)c(C2CC(=O)N3CN(c4ccccc4)CSC3=C2C#N)c1` (stereo not given), for which the inhibition was -38.7%.

With `CC(C)C(OC(=O)c1cccs1)C(=O)NCc1ccco1` (stereo not given), the inhibition was 1.8%.

As for `CCn1cc(Cl)c(C(=O)Nc2nc3ccccc3n2CCN2CCCCC2)n1`, the inhibition was -2.9%.

Turning to `Cc1ccc([N+](=O)[O-])cc1NC(=O)C[n+]1ccccc1`, the inhibition was 22.2%.

As to `O=C(Nc1cccc2nsnc12)c1ccc(-c2cccc(Cl)c2)o1`, the inhibition was 50.2% (active).

For `CC(C)(C)C(=O)Nc1nnc(CC(=O)NCc2ccccc2)s1`, the inhibition is 13.1%.

As for `O=C(NCc1ccccc1)NC(O)C(Cl)(Cl)Cl` (stereo not given), the inhibition is 0.1%.

Turning to `COc1ccccc1-c1nc2ccccc2nc1-c1ccccc1OC`, the inhibition is 2.8%.

On to `CCCCCCn1c(=O)[nH]c2nc3cc(N)c(C)cc3nc2c1=O`, for which the inhibition was 49.7%.

In the case of `CCn1c(SCC(=O)N/N=C/c2cc(OC)c(O)c(OC)c2)nc2ccccc21`, the inhibition was -11%.

With `CCOc1cc(NC(=S)NC)c(OCC)cc1NC(=O)c1ccc(OC)cc1`, the inhibition is 49.8%.

On to `CN(C)c1nc(OCCNC(=O)Nc2ccc(Cl)cc2)nc(N(C)C)n1`, for which the inhibition was 1.2%.

Take `COc1ccccc1N1CCN(C2=Nc3cccc4cccc2c34)CC1`: the inhibition was 27.3%.

Consider `CCOC(=O)Cc1csc(SCn2nnc3ccccc3c2=O)n1`, for which the inhibition was -0.1%.

On to `COc1cc(C)ccc1OCCOCCOc1cccc2ccc(C)nc12`, for which the inhibition is 8.5%.

As for `Oc1ccc2ccccc2c1C1Nc2cccc3cccc(c23)N1`, the inhibition is 10.6%.

Take `CCOC(=O)CCCNC(=O)COC(=O)c1cccc(C)c1O`: the inhibition is -3.7%.

`Cc1ccc([C@H]2C(C#N)=C(N)Oc3cc(C)oc(=O)c32)o1`: the inhibition was -11.4%.

With `O=C1CC(N2CCN(Cc3ccc4c(c3)OCO4)CC2)C(=O)N1CCc1ccccc1` (stereo not given), the inhibition was 4.8%.

As to `Nc1cc(OCC(F)(F)F)cc(OCC(F)(F)F)c1`, the inhibition is 56.9% (active).

On to `Cn1cc(S(=O)(=O)CC(=O)Nc2ccc3c(c2)OCCO3)c2ccccc21`, for which the inhibition was 50.9% (active).

`CCn1c(SCC(=O)N/N=C/C=C\c2ccccc2[N+](=O)[O-])nc2ccccc21`: the inhibition was 6.4%.

Turning to `CCOc1ccc(C(=O)CC(Sc2ccc(C)cc2)C(=O)O)cc1` (stereo not given), the inhibition is -4%.

With `COc1cc(CNCCO)cc(Br)c1OCc1ccccc1`, the inhibition is 1.8%.

`Fc1ccc2nc(C3CCN(Cc4nc(CC5CC5)no4)CC3)[nH]c2c1`: the inhibition was -5.1%.

On to `CCOC(=O)c1oc2ccccc2c1NC(=O)COC`, for which the inhibition is -10.9%.

For the compound `O=C(NC1=NCCS1)c1ccccc1OCc1ccc(F)cc1`, the inhibition is 1.4%.

As for `CC(=O)c1cc2cc(O)ccc2o1`, the inhibition was 1.7%.

With `CCN1CCN(c2cc(C)c3cc(NC(=S)NCCCN4CCc5ccccc5C4)ccc3n2)CC1`, the inhibition was 27.2%.

In the case of `CN1C(=S)SC(N(O)C(=O)Nc2cccc3ccccc23)C1(C)C` (stereo not given), the inhibition was 62.9% (active).

As for `COc1ccc(NC(=O)c2ccc(Br)o2)cc1`, the inhibition is 13.3%.

As for `O=C(O)Cc1ccc(N=Cc2c(O)ccc3ccccc23)cc1`, the inhibition was 58.7% (active).

A word on the inhibition: it is the change of the read-out against control, counted positive when it falls.
